Reference: PubChem BioAssay AID431 (Sanford-Burnham Center for Chemical Genomics, 2006)
The whole screen tested about 63,000 compounds, of which about 1,100 (1.7%) were called active.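 The calls were made as follows: active = compounds whose percent cytotoxicity in the single-dose primary screen, scaled between solvent and toxic-drug controls, exceeds 50; inactive = the rest.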 Only a selection was taken, and actives are over-represented in it overall. Measured potencies and affinities stand elsewhere.

Experiment: cytotoxicity in KRAS-transformed pancreatic duct cells, primary screen, cell-based, fluorescence, HTS (AID 431);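 also: 0% = DMSO solvent wells and 100% = doxorubicin-treated wells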
Conditions: HPDE-C7K KRASV12 cells, Alamar Blue viability, 48 h; at 10 µM; active compounds read high
With CC1Cc2nc(SCC(=O)NCc3ccco3)n(-c3ccccc3)c(=O)c2S1 (centres undefined) the cytotoxicity was 3.1% (inactive). For Cc1ccc2nc(NC3=NCN(Cc4cccnc4)CN3)nc(C)c2c1, the cytotoxicity was 5.9% (inactive). With COc1ccc(NC(=O)c2cc3n(n2)C(C(F)(F)F)CC(c2ccc4c(c2)OCO4)N3)cc1OC (centres undefined) the cytotoxicity was 69.1% (active). For O=c1oc2cc(O)ccc2c2c1CCCC2, the cytotoxicity was 30.5% (inactive). In the case of CCN(CC)c1ccc(C(=O)Nc2cccc(F)c2)cc1, the cytotoxicity is reported as 57.4% (active). For Cc1ccc(S(=O)(=O)c2c(C)nn(C(C)(C)C)c2OC(=O)c2cccs2)cc1, the cytotoxicity was 5% (inactive). With CCNc1nc(NC(C)C)nc(N(C#N)CCOc2ccc(Cl)cc2Cl)n1 the cytotoxicity was 109% (active). In the case of O=S(=O)(Nc1ccc2c(c1)nc1n2CCN(Cc2ccccc2)C1)c1ccccc1, the cytotoxicity is reported as 0.8% (inactive). With C=CCn1c(COc2ccccc2)nnc1SCC(=O)Nc1ccc(S(N)(=O)=O)cc1 the cytotoxicity was -13.8% (inactive). With COc1ccc(-c2cnc(SCC(=O)Nc3cc(C)on3)n2Cc2ccco2)cc1 the cytotoxicity was 0.3% (inactive). In the case of Cc1cc(N2CCN(C(=O)c3ccco3)CC2)n2nc(C)c(-c3ccc(Cl)cc3)c2n1, the cytotoxicity is reported as 12.8% (inactive). With O=C(N1CCOCC1)N1CCN(S(=O)(=O)N2CCOCC2)CC1 the cytotoxicity was -4.2% (inactive). For CCN(CC)C(=O)Oc1ccc2c(=O)c(-c3ccc(OC)cc3)coc2c1, the cytotoxicity was -3.7% (inactive). In the case of CCOC(=O)c1sc2nc(-c3ccco3)c3c(c2c1N)CC(C)(C)OC3, the cytotoxicity is reported as 57.4% (active). With O=C(OCCN(C1=NS(=O)(=O)c2ccccc21)c1ccc(Cl)cc1)c1ccco1 the cytotoxicity was -16.8% (inactive). With COc1cc(C2CC(=O)C=C(O)C2)cc(OC)c1OC (centres undefined) the cytotoxicity was -10% (inactive). With Cc1ccc(-c2nnn(CC(=O)N(Cc3cccs3)C(C(=O)NC(C)(C)C)c3ccc(C)o3)n2)o1 (centres undefined) the cytotoxicity was 21.3% (inactive). With CN(C)c1ccc(-c2nn3c(-c4ccncc4)nnc3s2)cc1 the cytotoxicity was -7.6% (inactive). In the case of CCOC(=O)c1sc(NCCNc2nc(C)c(C(=O)OCC)s2)nc1C, the cytotoxicity is reported as 1% (inactive). With O=C(NC1CCCCC1)c1ccc(S(=O)(=O)NCc2ccco2)cc1 the cytotoxicity was -0.5% (inactive). With CCN1CCc2c(C#N)c(N3CCOCC3)nc(NCc3ccccc3)c2C1 the cytotoxicity was -1.3% (inactive). In the case of Cc1cc(-c2csc(N)n2)c(C)n1CCc1ccccc1, the cytotoxicity is reported as 99.3% (active). In the case of O=C(CCC(=O)N(CC(=O)NC1CCCCC1)c1ccc2c(c1)OCO2)Nc1ccccn1, the cytotoxicity is reported as -8.1% (inactive). In the case of N#CC1=C(N)Oc2c(ccc3cccnc23)C1c1cccnc1 (centres undefined), the cytotoxicity is reported as 42.1% (inactive). With COc1cccc2cc(C(=O)C3=C(O)C(=O)N(CCCN4CCOCC4)C3c3ccncc3)oc12 (centres undefined) the cytotoxicity was 3.9% (inactive). For O=C(c1ccc(Br)o1)N1CCN(Cc2ccc3c(c2)OCO3)CC1, the cytotoxicity was -4.9% (inactive). In the case of C=CCn1c(N)c(C(=O)NCc2ccco2)sc1=S, the cytotoxicity is reported as 7.1% (inactive). For CCOC(=O)CN(Cc1ccccc1)S(=O)(=O)c1ccc(NC(C)=O)cc1, the cytotoxicity was 8.6% (inactive). For COCc1nnc(NC(=O)c2ccc(S(=O)(=O)N(C)c3ccccc3)cc2)o1, the cytotoxicity was 36.3% (inactive).
